Measured values reported in PubChem BioAssay (EPA / NIEHS).
Records with an inconclusive call do not appear. The source made the active and inactive calls. The calls were made as follows, unless noted: active = hit-call score of the fitted dose curve at least 0.9, where 1 is the maximum; inconclusive = response in the unintended direction; inactive = score below 0.9.

What was measured:
[1] = test system: Sodium/Iodide Symporter (NIS), SLC5A5 (gene 6528); experiment: CPHEA_Stoker_NIS_Inhibition_RAIU: CPHEA's Radioactive Iodide Uptake (RAIU) Assay for Sodium/Iodide Symporter (NIS) Inhibition, Stoker and Laws Labs (AID 2283841)
Summary of the method: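 hNIS-HEK293T-EPA cells incubated 2 h at room temperature with compound (0.001–100 uM, 0.5% DMSO) and 329 pM final 125I in HBSS/10 mM HEPES, pH 7.4. Intracellular 125I counted; normalised to DMSO maximal uptake, triplicate, three biological replicates.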

[2] = CPHEA_Stoker_NIS_Cytotoxicity: Cytotoxicity Assessment for CPHEA's Radioactive Iodide Uptake (RAIU) Assay for Sodium/Iodide Symporter (NIS) Inhibition, Stoker and Laws Labs (AID 2283897);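 as to AC50: active means loss of ATP signal versus DMSO meaning cytotoxicity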
Summary of the method: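 hNIS-HEK293T-EPA cells, human NIS expressed in HEK293T, treated 2 h with chemicals (0.001–100 uM, 0.5% final DMSO). ATP content read by CellTiter-Glo luminescence; loss of signal analysed relative to DMSO.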

[3] = test system: chicken Androgen Receptor (AR), gene 422165; experiment: ATG_chAR_XSP2: Attagene TRANS-FACTORIAL Multi-Species (XSP2) HepG2 Assay for chicken Androgen Receptor (AR) (AID 2283819);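 also: hits raise reporter mRNA above DMSO so potency is for activation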
Summary of the method: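 HepG2 cells transiently transfected with chicken AR–GAL4 chimeric reporter constructs, stimulated with 3 nM 6-alpha-fluorotestosterone plus 1.5 nM norgestrel, dosed 24 h. Reporter mRNA quantified by RT-PCR and capillary electrophoresis; gain of signal fitted versus DMSO.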

[4] = test system: frog Estrogen Receptor (ER), gene 398734; experiment: ATG_frER1_XSP2: Attagene TRANS-FACTORIAL Multi-Species (XSP2) HepG2 Assay for frog Estrogen Receptor (ER) (AID 2283821);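 also: hits raise reporter mRNA above DMSO baseline so potency means agonist or activator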
Summary of the method: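 Steps: transfect HepG2 with multiple reporter transcription units; treat with chemical for 24 h; isolate RNA, reverse-transcribe, PCR-amplify, label with 6-FAM, digest with HpaI; resolve fragments by capillary electrophoresis. Signal is scored against DMSO.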

[5] = test system: zebrafish Estrogen Receptor (ER2b), gene 317733; experiment: ATG_zfER2b_XSP2: Attagene TRANS-FACTORIAL Multi-Species (XSP2) HepG2 Assay for zebrafish Estrogen Receptor (ER2b) (AID 2283823);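 also: fitted upward as reporter gain over DMSO so potency reflects activation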
Summary of the method: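 Reporter transcripts quantified by RT-PCR, fluorescent labelling and capillary electrophoresis after 24 h dosing of transfected HepG2 expressing zebrafish ER2b-GAL4 fusion. Medium contained 3 nM 6-alpha-fluorotestosterone plus 1.5 nM norgestrel; DMSO baseline.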

[6] = test system: frog Androgen Receptor (AR), gene 399456; experiment: ATG_frAR_XSP2: Attagene TRANS-FACTORIAL Multi-Species (XSP2) HepG2 Assay for frog Androgen Receptor (AR) (AID 2283824);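 also: actives raise reporter signal above DMSO so AC50 reflects agonist-like induction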
Summary of the method: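 HepG2 cells transiently transfected with GAL4-UAS reporter units and frog (Xenopus laevis) AR-Gal4 chimera; reporter mRNA measured 24 h after dosing by RT-PCR and capillary electrophoresis. Gain of signal fitted relative to DMSO baseline.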

[7] = target: Estrogen receptor (Homo sapiens) (UniProt P03372); experiment: ATG_hERa_XSP2: Attagene TRANS-FACTORIAL Multi-Species (XSP2) HepG2 Assay for human Estrogen Receptor (ERa) (AID 2283827)
Summary of the method: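 HepG2 cells transiently transfected with multiplexed GAL4-UAS reporters driven by chimeric receptor-Gal4 proteins, dosed 24 h with 3 nM 6-alpha-fluorotestosterone and 1.5 nM norgestrel present. Reporter mRNA by RT-PCR and capillary electrophoresis; gain-of-signal fit versus DMSO.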

[8] = test system: frog Estrogen Receptor (ER2), gene 100174814; experiment: ATG_frER2_XSP2: Attagene TRANS-FACTORIAL Multi-Species (XSP2) HepG2 Assay for frog Estrogen Receptor (ER2) (AID 2283828)
Summary of the method: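 Multiplexed transactivation in HepG2: frog estrogen receptor fused to Gal4 drives a UAS reporter. Signal is reporter mRNA after 24 h treatment.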

[9] = target: Peroxisome proliferator-activated receptor gamma (Homo sapiens) (UniProt P37231); experiment: ATG_hPPARg_XSP2: Attagene TRANS-FACTORIAL Multi-Species (XSP2) HepG2 Assay for human Peroxisome Proliferator-activated Receptor gamma (PPARg) (AID 2283829);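 also: actives raise reporter mRNA above DMSO so AC50 reflects PPARg activation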
Summary of the method: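 HepG2 cells transiently transfected with GAL4-UAS reporter units driven by chimeric NR-Gal4 proteins; androgen receptor stimulated with 3 nM 6-alpha-fluorotestosterone and 1.5 nM norgestrel. After 24 h, reporter mRNA quantified by RT-PCR and capillary electrophoresis versus DMSO.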

[10] = target: Nuclear receptor subfamily 1 group I member 2 (Mus musculus) (UniProt O54915); experiment: ATG_mPXR_XSP2: Attagene TRANS-FACTORIAL Multi-Species (XSP1) HepG2 Assay for mouse Pregnane X Receptor (PXR) (AID 2283831)
Summary of the method: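 HepG2 cells transiently transfected with GAL4-UAS reporter units expressing chimeric NR-Gal4 proteins; 24 h compound exposure. Reporter mRNA quantified by RT-PCR and capillary electrophoresis fluorescence; gain of signal fitted against DMSO.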

[11] = target: zebrafish Thyroid Hormone Receptor alpha (TRa), thraa (gene 30670) (UniProt Q98867); experiment: ATG_zfTRa_XSP2: Attagene TRANS-FACTORIAL Multi-Species (XSP1) HepG2 Assay for zebrafish Thyroid Hormone Receptor alpha (TRa) (AID 2283832);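 also: actives raise zebrafish TRa-Gal4 reporter transcript above DMSO baseline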
Summary of the method: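 Chimeric receptor-Gal4 activity was assessed in transfected human liver HepG2 cells 24 h after dosing, using reporter transcript levels detected by RT-PCR and capillary electrophoresis. DMSO served as baseline.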

[12] = ATG_M_61_XSP2: Attagene TRANS-FACTORIAL Multi-Species (XSP2) HepG2 Assay for M61 Transcription Factor (Internal Marker) (AID 2283835; active = hit-call score of the fitted dose curve at least 0.9, where 1 is the maximum; inactive = score below 0.9;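 also: reporter mRNA of an internal background marker read by RT-PCR and capillary electrophoresis; active means a rise in signal above the DMSO baseline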)
Summary of the method: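 First, HepG2 cells are transfected with reporter units under GAL4-UAS control. Next, chemicals are applied for 24 h. Then total RNA is reverse-transcribed, amplified, fluorescently labelled and sized by capillary electrophoresis, with gain of signal scored against DMSO.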

[13] = target: zebrafish Thyroid Hormone Receptor beta (TRb), thrb (gene 30607) (UniProt Q9PVE4); experiment: ATG_zfTRb_XSP2: Attagene TRANS-FACTORIAL Multi-Species (XSP1) HepG2 Assay for zebrafish Thyroid Hormone Receptor beta (TRb) (AID 2283836)
Summary of the method: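 Fluorescence of labelled reporter cDNA fragments, separated by capillary electrophoresis, gives mRNA induction from exogenous NR-Gal4 chimeras in transiently transfected HepG2 cells after 24 h dosing; 3 nM 6-alpha-fluorotestosterone and 1.5 nM norgestrel included in the run.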

[14] = target: human Thyroid hormone Receptor alpha (TRa), THRA (gene 7067) (UniProt P10827); experiment: ATG_hTRa_XSP2: Attagene TRANS-FACTORIAL Multi-Species (XSP2) HepG2 Assay for human Thyroid hormone Receptor alpha (TRa) (AID 2283838)
Summary of the method: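 HepG2 cells transiently transfected with multiplexed GAL4-UAS reporter units and exogenous NR-GAL4 chimeras; 24 h chemical exposure with 3 nM 6-alpha-fluorotestosterone and 1.5 nM norgestrel present. Reporter mRNA measured by RT-PCR, FAM labelling, HpaI digestion, capillary electrophoresis; gain-of-signal versus DMSO.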

[15] = test system: turtle Thyroid Hormone Receptor, alpha (TRa), gene 101949057; experiment: ATG_trTRa_XSP2: Attagene TRANS-FACTORIAL Multi-Species (XSP1) HepG2 Assay for turtle Thyroid Hormone Receptor, alpha (TRa) (AID 2283834);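 also: hits raise reporter mRNA over the DMSO baseline so AC50 marks activators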
Summary of the method: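 HepG2 cells transiently transfected with GAL4-UAS reporter units for chimeric turtle TRa-Gal4; mRNA measured 24 h after dosing by RT-PCR and capillary electrophoresis fluorescence, gain of signal fitted against DMSO.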

[16] = target: frog Thyroid hormone Receptor alpha (TRa), thra-a (gene 397942) (UniProt P15204); experiment: ATG_frTRa_XSP2: Attagene TRANS-FACTORIAL Multi-Species (XSP2) HepG2 Assay for frog Thyroid hormone Receptor alpha (TRa) (AID 2283839)
Summary of the method: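 HepG2 transiently transfected with multiplexed GAL4-UAS reporters driven by frog TRa-Gal4 chimeras; 24 h chemical exposure. Reporter mRNA quantified by RT-PCR, FAM labelling, HpaI digestion and capillary electrophoresis; gain of signal versus DMSO.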

[17] = target: human Thyroid hormone Receptor beta (TRb), THRB (gene 7068) (UniProt P10828); experiment: ATG_hTRb_XSP2: Attagene TRANS-FACTORIAL Multi-Species (XSP2) HepG2 Assay for human Thyroid hormone Receptor beta (TRb) (AID 2283840);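 also: actives raise reporter mRNA so potency reflects agonist-like gain of signal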
Summary of the method: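 HepG2 transiently transfected with a multi-species panel including a human TRb–Gal4 chimera driving Gal4-UAS reporters; medium contained 3 nM 6-alpha-fluorotestosterone and 1.5 nM norgestrel. 24 h dosing; RT-PCR/capillary electrophoresis readout; positive-direction fit vs DMSO.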

Sequence of human Thyroid hormone Receptor alpha (TRa), THRA (gene 7067) (P10827 whole entry, looked up, the tested form may be a part): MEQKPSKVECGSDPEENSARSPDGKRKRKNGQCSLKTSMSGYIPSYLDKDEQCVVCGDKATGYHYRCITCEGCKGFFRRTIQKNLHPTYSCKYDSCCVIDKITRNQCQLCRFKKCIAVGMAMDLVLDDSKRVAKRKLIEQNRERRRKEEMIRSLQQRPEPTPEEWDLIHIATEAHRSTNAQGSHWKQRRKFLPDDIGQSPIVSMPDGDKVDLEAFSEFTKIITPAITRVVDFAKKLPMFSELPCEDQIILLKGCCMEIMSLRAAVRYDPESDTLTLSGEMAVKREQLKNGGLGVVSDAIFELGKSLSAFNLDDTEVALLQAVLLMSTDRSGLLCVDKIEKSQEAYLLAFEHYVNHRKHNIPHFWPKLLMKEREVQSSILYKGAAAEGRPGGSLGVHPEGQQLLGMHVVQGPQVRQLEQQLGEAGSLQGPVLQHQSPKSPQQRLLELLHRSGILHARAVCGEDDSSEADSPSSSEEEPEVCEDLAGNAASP
Sequence of Peroxisome proliferator-activated receptor gamma (Homo sapiens) (P37231 whole entry, looked up, the tested form may be a part): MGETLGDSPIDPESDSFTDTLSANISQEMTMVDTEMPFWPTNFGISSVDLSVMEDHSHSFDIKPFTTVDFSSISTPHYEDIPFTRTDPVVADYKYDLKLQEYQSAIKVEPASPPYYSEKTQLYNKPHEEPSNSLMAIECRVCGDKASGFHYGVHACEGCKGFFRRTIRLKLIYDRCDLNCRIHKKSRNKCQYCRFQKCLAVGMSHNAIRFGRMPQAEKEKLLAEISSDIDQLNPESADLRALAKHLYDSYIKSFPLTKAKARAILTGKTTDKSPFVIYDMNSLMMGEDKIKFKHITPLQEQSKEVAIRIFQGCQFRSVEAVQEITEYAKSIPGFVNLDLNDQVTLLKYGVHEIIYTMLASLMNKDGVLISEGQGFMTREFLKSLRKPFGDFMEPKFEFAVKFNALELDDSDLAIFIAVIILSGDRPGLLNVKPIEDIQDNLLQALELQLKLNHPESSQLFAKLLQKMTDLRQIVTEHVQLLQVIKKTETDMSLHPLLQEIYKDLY
Sequence of zebrafish Thyroid Hormone Receptor beta (TRb), thrb (gene 30607) (Q9PVE4 whole entry, looked up, the tested form may be a part): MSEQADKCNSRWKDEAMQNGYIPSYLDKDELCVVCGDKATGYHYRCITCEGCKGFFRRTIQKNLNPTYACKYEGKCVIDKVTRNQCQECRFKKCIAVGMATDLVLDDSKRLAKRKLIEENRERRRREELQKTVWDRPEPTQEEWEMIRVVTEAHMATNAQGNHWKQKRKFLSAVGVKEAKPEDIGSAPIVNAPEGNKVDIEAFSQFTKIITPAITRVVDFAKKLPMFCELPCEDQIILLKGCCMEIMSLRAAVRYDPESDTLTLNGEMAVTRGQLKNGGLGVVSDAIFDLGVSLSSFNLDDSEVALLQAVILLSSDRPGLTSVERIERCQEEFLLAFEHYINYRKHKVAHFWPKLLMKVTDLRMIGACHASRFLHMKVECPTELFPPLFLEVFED
Sequence of Nuclear receptor subfamily 1 group I member 2 (Mus musculus) (O54915 whole entry, looked up, the tested form may be a part): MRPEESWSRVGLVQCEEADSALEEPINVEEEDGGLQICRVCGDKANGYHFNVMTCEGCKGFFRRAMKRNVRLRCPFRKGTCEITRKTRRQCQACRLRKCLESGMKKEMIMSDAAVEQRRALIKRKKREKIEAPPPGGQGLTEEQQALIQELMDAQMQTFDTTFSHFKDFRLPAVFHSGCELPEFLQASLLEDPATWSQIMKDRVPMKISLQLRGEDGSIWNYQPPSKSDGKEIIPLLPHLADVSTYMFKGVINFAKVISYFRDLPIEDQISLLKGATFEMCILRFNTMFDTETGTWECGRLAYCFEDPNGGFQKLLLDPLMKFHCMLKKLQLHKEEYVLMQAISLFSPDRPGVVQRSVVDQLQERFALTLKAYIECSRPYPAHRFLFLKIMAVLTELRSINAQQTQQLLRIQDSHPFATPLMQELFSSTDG
Sequence of Estrogen receptor (Homo sapiens) (P03372 whole entry, looked up, the tested form may be a part): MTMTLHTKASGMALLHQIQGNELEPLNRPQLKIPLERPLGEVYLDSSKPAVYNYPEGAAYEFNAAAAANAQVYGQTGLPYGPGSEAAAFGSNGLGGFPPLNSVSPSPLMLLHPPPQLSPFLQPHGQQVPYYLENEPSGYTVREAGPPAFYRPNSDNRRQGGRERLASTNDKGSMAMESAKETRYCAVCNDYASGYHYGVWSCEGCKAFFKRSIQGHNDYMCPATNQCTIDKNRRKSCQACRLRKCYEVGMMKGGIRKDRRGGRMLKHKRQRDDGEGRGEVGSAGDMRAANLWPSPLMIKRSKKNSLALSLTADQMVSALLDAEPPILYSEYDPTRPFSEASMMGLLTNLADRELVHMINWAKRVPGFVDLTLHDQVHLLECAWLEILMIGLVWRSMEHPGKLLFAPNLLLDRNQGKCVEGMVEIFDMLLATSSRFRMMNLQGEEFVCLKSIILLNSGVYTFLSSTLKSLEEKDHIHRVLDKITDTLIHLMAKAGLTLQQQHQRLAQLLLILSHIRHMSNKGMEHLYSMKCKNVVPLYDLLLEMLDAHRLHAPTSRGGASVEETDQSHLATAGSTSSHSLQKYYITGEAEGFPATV
Sequence of zebrafish Thyroid Hormone Receptor alpha (TRa), thraa (gene 30670) (Q98867 whole entry, looked up, the tested form may be a part): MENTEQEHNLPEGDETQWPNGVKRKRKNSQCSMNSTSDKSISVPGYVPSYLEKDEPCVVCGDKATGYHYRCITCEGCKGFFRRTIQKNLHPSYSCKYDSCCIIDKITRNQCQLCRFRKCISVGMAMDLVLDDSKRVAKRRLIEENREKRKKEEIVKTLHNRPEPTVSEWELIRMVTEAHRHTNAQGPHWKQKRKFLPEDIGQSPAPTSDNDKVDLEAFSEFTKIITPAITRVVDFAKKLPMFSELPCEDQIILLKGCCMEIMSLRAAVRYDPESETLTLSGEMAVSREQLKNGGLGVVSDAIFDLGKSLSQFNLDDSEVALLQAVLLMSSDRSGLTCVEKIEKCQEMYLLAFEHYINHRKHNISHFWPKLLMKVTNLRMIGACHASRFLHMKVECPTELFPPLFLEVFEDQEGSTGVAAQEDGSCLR
Sequence of human Thyroid hormone Receptor beta (TRb), THRB (gene 7068) (P10828 whole entry, looked up, the tested form may be a part): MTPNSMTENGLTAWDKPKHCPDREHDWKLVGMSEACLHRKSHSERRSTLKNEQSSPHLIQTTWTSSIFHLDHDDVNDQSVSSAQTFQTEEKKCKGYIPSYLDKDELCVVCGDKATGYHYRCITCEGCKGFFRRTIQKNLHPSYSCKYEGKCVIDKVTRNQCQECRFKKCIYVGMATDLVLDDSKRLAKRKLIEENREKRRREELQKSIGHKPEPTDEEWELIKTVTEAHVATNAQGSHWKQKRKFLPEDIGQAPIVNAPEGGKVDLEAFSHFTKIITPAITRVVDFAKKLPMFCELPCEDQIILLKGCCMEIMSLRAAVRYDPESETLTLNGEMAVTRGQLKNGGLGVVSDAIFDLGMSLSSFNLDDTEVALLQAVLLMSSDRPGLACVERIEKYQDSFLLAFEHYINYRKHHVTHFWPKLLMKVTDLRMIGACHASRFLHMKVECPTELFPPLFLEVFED
Sequence of frog Thyroid hormone Receptor alpha (TRa), thra-a (gene 397942) (P15204 whole entry, looked up, the tested form may be a part): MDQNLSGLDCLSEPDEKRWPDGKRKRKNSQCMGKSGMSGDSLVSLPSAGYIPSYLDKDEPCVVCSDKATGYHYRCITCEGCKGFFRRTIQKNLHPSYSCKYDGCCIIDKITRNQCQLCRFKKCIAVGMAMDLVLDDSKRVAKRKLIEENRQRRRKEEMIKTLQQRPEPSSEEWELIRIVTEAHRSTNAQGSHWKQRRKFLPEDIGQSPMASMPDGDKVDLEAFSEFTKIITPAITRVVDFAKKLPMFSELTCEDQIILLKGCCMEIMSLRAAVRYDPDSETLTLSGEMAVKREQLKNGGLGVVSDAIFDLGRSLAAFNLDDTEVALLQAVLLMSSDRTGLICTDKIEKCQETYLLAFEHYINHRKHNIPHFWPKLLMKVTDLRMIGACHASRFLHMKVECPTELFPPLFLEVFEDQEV

With `OCC(F)(F)C(F)(F)C(F)(F)C(F)(F)C(F)(F)C(F)(F)CO` the outcome [1] was “inactive”.

With `C=CC(=O)OCC(F)(F)C(F)(F)C(F)(F)COC(=O)C=C` the outcome [1] was “inactive”.

With `CCCCCCCCn1sc(Cl)c(Cl)c1=O` the AC50 [1] was 9.92 µM (active) and the outcome [2] was “inactive”.

With `O=C(c1ccccc1)c1ccc(O)cc1O` the outcome [3] was “inactive”, the AC50 [4] was 3.76 µM (active) and the AC50 [5] was 5.04 µM (active). For the same compound, the outcome [6] was “inactive”, the AC50 [7] was 2.31 µM (active) and the AC50 [8] was 2.73 µM (active). For the same compound, the outcome [9] was “inactive”, the outcome [10] was “inactive” and the outcome [11] was “inactive”. The outcome [12] was “inactive”, the outcome [13] was “inactive” and the outcome [14] was “inactive”. For the same compound, the outcome [1] was “inactive” and the outcome [2] was “inactive”.

For `OCCCC(F)(F)C(F)(F)C(F)(F)C(F)(F)C(F)(F)C(F)(F)C(F)(F)C(F)(F)F`, the outcome [1] was “inactive”.

For `CCN=C1C=CC(=C(c2ccc(N(CC)CC)cc2)c2ccc(N(CC)CC)cc2)c2ccccc21`, the AC50 [1] was 0.553 µM (active) and the AC50 [2] was 10 µM (active).

For `COCCOCCC[Si](C)(O[Si](C)(C)C)O[Si](C)(C)C`, the AC50 [1] was 19.4 µM (active) and the outcome [2] was “inactive”.

In the case of `O=S(=O)(OCC(F)(F)F)C(F)(F)C(F)(F)C(F)(F)C(F)(F)F`, the outcome [1] is reported as “inactive”.

For `O=C(F)C1(F)C(F)(F)C(F)(F)C(F)(F)C(F)(F)C1(F)F`, the outcome [1] was “inactive”.

For `O=S(=O)(Cl)C(F)(F)C(F)(F)C(F)(F)C(F)(F)C(F)(F)C(F)(F)C(F)(F)C(F)(F)F`, the AC50 [1] was 16.9 µM (active).

In the case of `FC(F)(F)C(F)(F)C(F)(F)C(F)(F)C(F)(F)C(F)(F)C(F)(F)CCI`, the AC50 [1] is reported as 3.31 µM (active).

In the case of `CCN(CCO)S(=O)(=O)C(F)(F)C(F)(F)C(F)(F)C(F)(F)C(F)(F)C(F)(F)C(F)(F)C(F)(F)F`, the outcome [1] is reported as “inactive”.

In the case of `C[C@]12CC[C@H]3C(=CCc4cc(O)ccc43)[C@@H]1CCC2=O`, the AC50 [4] is reported as 0.0159 µM (active), the AC50 [5] is reported as 0.0258 µM (active) and the AC50 [8] is reported as 0.0228 µM (active). For the same compound, the outcome [9] was “inactive”, the outcome [15] was “inactive” and the outcome [12] was “inactive”. For the same compound, the outcome [13] was “inactive”, the outcome [14] was “inactive” and the outcome [16] was “inactive”. The outcome [17] was “inactive”, the outcome [1] was “inactive” and the outcome [2] was “inactive”.
